High-throughput results: PubChem BioAssay, National Center for Advancing Translational Sciences (NCATS)
JMJD2E inh = qHTS Assay for Inhibitors of Human Jumonji Domain Containing 2E (JMJD2E); Lysine-specific demethylase 4E (Homo sapiens), B2RXH2; JMJD2E catalytic domain, FDH-coupled NADH fluorescence (FDH is formaldehyde dehydrogenase); Potency, µM (series often up to 57.1 µM), for inactives: top-dose activity change, negative = inhibition, hits mostly inhibitors; 230,000 tested, 1.6% active; AID 2147, 2009; active = well fitted inhibition curve with a large enough effect, not every such curve was filed as active; inconclusive = small, poorly fitted or top-dose-only effect, or another doubt; inactive = no such curve, though single readings can be large or run the other way;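 note: 0% = wells with enzyme and -100% = buffer wells without enzyme; nearly all actives have a fitted effect of over 50% in size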
KAT2A inh = qHTS Assay for Inhibitors of GCN5L2. Potency, µM (series often up to 58.9 µM), for inactives: at the top dose activity change, negative = inhibition, actives largely listed as inhibitors. GCN5L2 HAT assay, ThioGlo1 CoA-SH fluorescence. 390,000 tested, 0.21% active; note: % is set by controls: 0 for no effect and ±100 for the full control effect
Target sequence (Q92830 whole entry, looked up): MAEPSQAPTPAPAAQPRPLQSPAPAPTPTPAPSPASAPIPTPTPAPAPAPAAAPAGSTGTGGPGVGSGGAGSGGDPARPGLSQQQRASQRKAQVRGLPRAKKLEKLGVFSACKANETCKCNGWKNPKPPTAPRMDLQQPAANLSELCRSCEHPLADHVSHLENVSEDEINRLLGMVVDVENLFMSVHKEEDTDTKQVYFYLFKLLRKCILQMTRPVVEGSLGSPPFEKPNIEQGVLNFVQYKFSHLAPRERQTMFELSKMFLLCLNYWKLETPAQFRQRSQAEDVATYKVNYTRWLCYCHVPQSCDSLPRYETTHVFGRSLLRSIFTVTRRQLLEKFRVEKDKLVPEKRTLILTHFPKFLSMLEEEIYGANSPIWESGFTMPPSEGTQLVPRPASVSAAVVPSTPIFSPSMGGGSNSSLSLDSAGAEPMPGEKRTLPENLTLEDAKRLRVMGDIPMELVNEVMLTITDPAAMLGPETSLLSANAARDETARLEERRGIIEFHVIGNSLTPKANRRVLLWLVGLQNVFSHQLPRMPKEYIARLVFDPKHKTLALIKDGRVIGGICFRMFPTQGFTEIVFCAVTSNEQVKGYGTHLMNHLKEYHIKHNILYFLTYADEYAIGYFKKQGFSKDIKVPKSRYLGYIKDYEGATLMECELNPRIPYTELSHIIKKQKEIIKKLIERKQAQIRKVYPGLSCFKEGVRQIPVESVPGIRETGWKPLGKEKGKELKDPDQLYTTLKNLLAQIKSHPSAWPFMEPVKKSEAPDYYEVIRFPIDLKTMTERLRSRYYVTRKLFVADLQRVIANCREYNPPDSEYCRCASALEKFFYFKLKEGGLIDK
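ThioGlo1-coupled HAT assay: 20nM GCN5L2, 70uM acetyl-CoA, 75uM H3(1-25) peptide, pH 7.5. Fluorescence read at 340/540nm at start and after 20 min at room temperature.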
NPSR antag = qHTS Assay for Antagonists of the Neuropeptide S Receptor: cAMP Signal Transduction; CHO-NPSR cells, cAMP TR-FRET, antagonist mode; Potency, µM (series often up to 38.3 µM), inactives show at the top dose activity change, negative = inhibition, hits mostly inhibitors; 220,000 tested, 1% active; note: % is set by controls: 0 for no effect and ±100 for the full control effect; nearly all actives have a fitted effect of over 50% in size
IMPase Li cell = qHTS Assay for Identifying the Cell-Membrane Permeable IMPase Inhibitors: Potentiation with Lithium; CHO-M1 cells, IP1 TR-FRET (IP-One), carbachol + lithium; Potency, µM (doses to about 59.4 µM), for inactives: top-dose activity, negative = IMPase inhibition, hits mostly inhibitors; 210,000 tested, 0.35% active;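 note: IP1 builds up when IMPase is blocked and the TR-FRET signal falls; plate controls were basal vehicle for no effect and high inhibitor control for full effect; nearly all actives have a fitted effect of over 50% in size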
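CHO cells stably expressing M1 receptor (2000/well) were cultured 16–30 h, then exposed to compounds with a small lithium addition for 30 min at 37C. IP1 was measured by TR-FRET competition; AC50 from Hill fits.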
Sfp PPTase inh = qHTS Assay for Inhibitors of Bacillus subtilis Sfp phosphopantetheinyl transferase (PPTase) | 4'-phosphopantetheinyl transferase ffp (Bacillus subtilis), Q9F4F7 | Biochemical Sfp PPTase activity, qHTS | Potency, µM, for the others: largest response in the series, negative = inhibition, actives largely listed as inhibitors | 310,000 tested, 3.5% active | AID 1490, 2009;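 note: the enzyme is Sfp with the accession as filed and its product quenches rhodamine fluorescence; 0% = enzyme reaction without inhibitor and -100% = no enzyme wells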
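Fluorescence-quenching assay: 15 nM Sfp-PPTase preincubated 15 min at room temperature with compound, then 5 uM rhodamine-CoA and 12.5 uM BHQ-2-labelled YbbR peptide added. Fluorescence (ex 525/em 598 nm) read at start and after 30 min; difference gives rate.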
Epigenetic reg = Quantitative High-Throughput Screen for Regulators of Epigenetic Control; Potency, µM (top dose mostly 53.9 µM), for the others: at the highest dose GFP activation, actives largely listed as activators; AID 1865, 2009; murine LDR cells, GFP reporter derepression, 30 h; 280,000 tested, 0.2% active; note: % of control where 0% means no effect; nearly all actives have a fitted effect of over 60% in size
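Murine LDR cells bearing a silenced CMV-driven GFP reporter were exposed to compound for 30 h at 37 C. After PBS washes, GFP-positive cells (20-120 um objects) counted by laser-scanning microplate cytometry.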
Active calls of the source: *; [ ] = another dose, or the depositor's remark. Hits are enriched below; roughly 3.6% of the tested compounds scored in any of these assays. Unless noted, calls come from the whole dose curve; as a rule, active = well fitted curve in the direction sought with a large enough effect; inconclusive = small, poorly fitted or top-dose-only effect, or another doubt; inactive = no such curve, though single readings can be large; an effect the other way counts as inactive or inconclusive. Potency is the fitted concentration of half-maximal effect.

CCCCNc1c2c(nc3c(-c4ccccc4)c(C)nn13)CCC2 was read as JMJD2E inh -1.6%, KAT2A inh -4.1%, NPSR antag 10µM*, IMPase Li cell -4.7%[38.3 µM], Sfp PPTase inh -8.1% and Epigenetic reg 4.9%.
CC(C)Oc1ccc(C(=O)NC2=NCCS2)cc1 was read as JMJD2E inh -24.9%, KAT2A inh -12.6%, NPSR antag 14.9%, IMPase Li cell 1.3%, Sfp PPTase inh 35.5µM* and Epigenetic reg 0.0%.
Screening Cc1ccccc1NCC(=O)N/N=C\c1ccc2c(c1)OCO2 returned JMJD2E inh -4.8%, KAT2A inh -4.2%, NPSR antag -0.6%, IMPase Li cell -2.5%, Sfp PPTase inh 9.7% and Epigenetic reg -4.5%.
Screening Cc1nc2c(O)cccc2cc1CO returned JMJD2E inh 2.9%, KAT2A inh 15.7%, NPSR antag 1.8%[7.67 µM], Sfp PPTase inh 70.8µM* and Epigenetic reg 1.4%.
`O=C(O)COc1cccc2c1CCC=C2CCO/N=C(\c1ccccc1)c1cccnc1` gave KAT2A inh 0.0% and Sfp PPTase inh -5.8%.
Screening CCCC[C@H]1C2=C3[C@@H](CC(C(=O)OC)=C[C@@H](C(=O)OC)[C@H]3C(C)(C)C2=O)n2c(=O)n(C)c(=O)n21 returned Sfp PPTase inh -2.6%.
CC1CC1c1ccc(/C=C(\C#N)C(=O)Nc2ccc(Cl)cc2Cl)o1 (centres undefined) was read as JMJD2E inh -22.2%, KAT2A inh -6.0%, NPSR antag -23.7%, IMPase Li cell 11.1%, Sfp PPTase inh 56.2µM* and Epigenetic reg 0.0%.
For O=C(NC(=S)Nc1ccc(N2CCCCC2)cc1)c1ccco1 the results were JMJD2E inh 1.5%, KAT2A inh -6.9%, NPSR antag -6.8%[46.1 µM], IMPase Li cell 4.9%[38.3 µM], Sfp PPTase inh -0.3% and Epigenetic reg -0.8%.
Screening C[C@@H]1C(=O)N(S(=O)(=O)c2ccccc2[N+](=O)[O-])[C@H]1c1ccc(-c2ccccc2)cc1 returned Sfp PPTase inh 16.2%.
`COc1ccccc1CCn1c(=O)c(-c2cccs2)nc2cncnc21` gave KAT2A inh -6.0%, IMPase Li cell 0.7% and Sfp PPTase inh 3.2%.
NC(=O)c1sc2nc(-c3ccccc3)c3c(c2c1N)CCCC3 was read as JMJD2E inh inconclusive, KAT2A inh -17.4%, NPSR antag -21.4%, IMPase Li cell inconclusive, Sfp PPTase inh 39.8µM* and Epigenetic reg -4.5%.
For Cc1cc(N/N=C/c2ccc(O)c(C)c2O)nc(-c2ccccc2O)n1 the results were JMJD2E inh 25.1µM*, KAT2A inh 21.2%, NPSR antag inconclusive, IMPase Li cell 17.8%, Sfp PPTase inh -9.7% and Epigenetic reg 0.0%.
Cc1ccc(-n2c(SCCC(C)C)nc3sc4c(c3c2=O)CC(C)(C)OC4)cc1 was read as KAT2A inh -3.7% and Epigenetic reg -2.9%.
CCOc1ccc(CCNC(=O)Cn2c(=O)c3cccn3c3ccc(F)cc32)cc1OCC was read as KAT2A inh 1.9% and Epigenetic reg 2.8%.
For N#CC1=C(N)Oc2cc3ccccc3cc2C1c1cccnc1 (centres undefined) the results were JMJD2E inh 2.4%, KAT2A inh -11.4%, NPSR antag 5.2%[46.1 µM], IMPase Li cell 17.5%[38.3 µM], Sfp PPTase inh -28.8% and Epigenetic reg -2.1%.
CO[C@@H]1c2cc(F)ccc2/C(=C\CCOC(=O)C/C=C/c2ccccc2)[C@H]1C was read as JMJD2E inh -3.4%, IMPase Li cell 19.9%, Sfp PPTase inh -21.9% and Epigenetic reg 0.0%.
For Cc1nc(NN)c2c3c(sc2n1)COC(C)(C)C3 the results were KAT2A inh -26.5% and Sfp PPTase inh 56.2µM*.
`COCCCNC(=O)CC(c1cc(OC)c(OC)c(OC)c1)N1Cc2ccccc2C1=O` (centres undefined) gave KAT2A inh 3.1% and Epigenetic reg -0.9%.
CCOc1ccccc1NC(=S)N(CCCN1CCOCC1)Cc1cn(C)c2ccccc12 was read as JMJD2E inh -3.8%, KAT2A inh 3.8%, NPSR antag 0.5%, IMPase Li cell 9.9%, Sfp PPTase inh -3.4% and Epigenetic reg -2.1%.
`Cc1cc(C)nc(Sc2nc(Cl)nc(N(c3ccccc3)c3ccccc3)n2)n1` gave JMJD2E inh -4.2%, KAT2A inh 40.4%, NPSR antag -5.6%[46.1 µM], IMPase Li cell 25.2%[38.3 µM], Sfp PPTase inh 25.1µM* and Epigenetic reg inconclusive.
`CC(C)[C@H]1CN=C2N(C[C@H](C)NC(=O)CCC3CCCCC3)[C@H](Cc3ccc(O)cc3)CN21` gave JMJD2E inh -6.7%, KAT2A inh 0.1%, NPSR antag -2.4%, Sfp PPTase inh 50.1µM* and Epigenetic reg 1.1%.
For Cc1cc(O)c(C(c2ccc(F)cc2)N2CCN(c3ccccc3)CC2)c(=O)n1Cc1ccco1 (centres undefined) the results were KAT2A inh -11.7% and Epigenetic reg -2.1%.
Screening CCN1C(=O)/C(=C2/C=CC=CN2C)SC1=S returned JMJD2E inh -20.6%, KAT2A inh 0.9%, NPSR antag -13.0%[46.1 µM], IMPase Li cell 61.4%[38.3 µM], Sfp PPTase inh inconclusive and Epigenetic reg -1.0%.
For O=C(/C=C/c1ccccc1Cl)c1ccccc(=O)c1O the results were JMJD2E inh 14.1µM*, KAT2A inh -17.3%, NPSR antag 10µM*, IMPase Li cell 4.2%, Sfp PPTase inh 44.7µM* and Epigenetic reg 4.8%.
For CC(=O)OCC(NC(=O)C(COCc1ccccc1)NC(=O)OC(C)(C)C)C1OC(n2ccc(=O)[nH]c2=O)C(OC(C)=O)C1OC(C)=O (centres undefined) the results were Sfp PPTase inh 10.2%.
O=c1c(-c2cc(F)cc(F)c2)nc2cncnc2n1Cc1ccccc1 was read as KAT2A inh -15.7%, IMPase Li cell 1.6% and Sfp PPTase inh -6.8%.
CCOc1ccc(Cn2c(O)cc(=O)[nH]c2=O)cc1 was read as JMJD2E inh inconclusive, KAT2A inh 3.8%, NPSR antag -1.2%[46.1 µM], IMPase Li cell 3.9%, Sfp PPTase inh 50.1µM* and Epigenetic reg -2.0%.
CCc1ccccc1NC(=O)Nc1cccs1 was read as JMJD2E inh 3.2%, KAT2A inh -4.5%, NPSR antag -3.0%, IMPase Li cell 5.4%, Sfp PPTase inh 50.1µM* and Epigenetic reg -0.4%.
For O=S(=O)(C[C@H](O)C(Cl)(Cl)Cl)NNc1ccccc1 the results were IMPase Li cell 2.5%.
